Data reported in ChEMBL document CHEMBL2218924, “A broad activity screen in support of a chemogenomic map for kinase signalling research and drug discovery” (Biochem J, 2013).

molecular target: Ribosomal protein S6 kinase alpha-6 (Homo sapiens) (UniProt Q9UK32); conditions: at 1 µM
Sequence (Q9UK32 whole entry): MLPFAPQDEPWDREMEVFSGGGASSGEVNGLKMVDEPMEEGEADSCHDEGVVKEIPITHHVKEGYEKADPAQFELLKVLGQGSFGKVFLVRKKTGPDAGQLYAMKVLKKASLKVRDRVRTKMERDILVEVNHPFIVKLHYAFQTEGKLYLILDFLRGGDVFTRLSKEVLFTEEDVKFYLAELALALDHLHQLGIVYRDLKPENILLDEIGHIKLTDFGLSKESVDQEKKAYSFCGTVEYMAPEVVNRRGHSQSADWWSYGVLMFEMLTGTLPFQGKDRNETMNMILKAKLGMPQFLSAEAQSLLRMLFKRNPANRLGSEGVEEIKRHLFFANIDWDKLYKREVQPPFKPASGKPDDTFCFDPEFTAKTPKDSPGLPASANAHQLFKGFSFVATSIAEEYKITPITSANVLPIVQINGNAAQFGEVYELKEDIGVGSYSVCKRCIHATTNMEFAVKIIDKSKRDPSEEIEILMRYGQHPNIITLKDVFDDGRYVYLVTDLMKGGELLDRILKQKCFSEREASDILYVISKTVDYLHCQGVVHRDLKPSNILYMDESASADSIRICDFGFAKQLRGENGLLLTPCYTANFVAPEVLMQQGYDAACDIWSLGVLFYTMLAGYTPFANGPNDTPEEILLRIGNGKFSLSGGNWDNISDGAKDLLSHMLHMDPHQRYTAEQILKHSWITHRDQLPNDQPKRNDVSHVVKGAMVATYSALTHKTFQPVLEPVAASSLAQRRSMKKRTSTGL

Q: With `Nc1cccc(-c2cc3c(Oc4cccc(O)c4)ncnc3[nH]2)c1` as the compound, how does the residual activity read?
A: 56%

Q: Which residual activity does the source give for `COc1cc2ncnc(Nc3ccc(NC(=O)c4ccccc4)cc3)c2cc1OC` here?
A: 104%

Q: Which residual activity does the source give for `Cn1nc2c3c(cccc31)C(=O)c1ccccc1-2` here?
A: 59%

Q: For `N#Cc1cnc2cnc(NCc3cccnc3)cc2c1Nc1ccc(F)c(Cl)c1`, which residual activity is on record?
A: 97%

Q: With `c1ccc2c(-c3ccncc3)c[nH]c2c1` as the compound, how does the residual activity read?
A: 89%

Q: With `O=C(Nc1cccc(Nc2nccc(Nc3cccc(C(F)(F)F)c3)n2)c1)C1CC1` as the compound, how does the residual activity read?
A: 96%

Q: How did the residual activity turn out when `CC(C)n1cnc2c(NCc3ccccc3)nc(NCCCO)nc21` was run?
A: 81%

Q: How did the residual activity turn out when `COc1cc2ncnc(Nc3ccc(Oc4ccccc4)cc3)c2cc1OC` was run?
A: 102%

Q: With `O=C(O)c1ccc2c3c1cccc3c(=O)n1c3ccccc3nc21` as the compound, how does the residual activity read?
A: 81%

Q: With `Cn1cnc2cc3c(Nc4cccc(Br)c4)ncnc3cc21` as the compound, how does the residual activity read?
A: 115%

Q: `O=C1Nc2ccc(Br)cc2/C1=C\c1cc2c([nH]1)CCCC2` was tested. Which residual activity did it give?
A: 79%

Q: How did the residual activity turn out when `CC(=O)c1ccc(N2CCOCC2)cc1O` was run?
A: 128%

Q: For `N#CCCc1ccc2c(c1)-c1[nH]c3ccc([N+](=O)[O-])cc3c1CC(=O)N2`, which residual activity is on record?
A: 16%

Q: For `Cc1cncc2cccc(S(=O)(=O)N3CCCN(C(=O)CN)C[C@H]3C)c12`, which residual activity is on record?
A: 90%

Q: With `Cc1ccc(S(=O)(=O)/C=C/C#N)cc1` as the compound, how does the residual activity read?
A: 74%

Q: How did the residual activity turn out when `O=C1NC(=O)c2cc(Nc3ccc(F)cc3)c(Nc3ccc(F)cc3)cc21` was run?
A: 101%

Q: Which residual activity does the source give for `C[C@@H](N)[C@H]1CC[C@H](C(=O)Nc2ccncc2)CC1` here?
A: 110%

Q: `CCN(CC)C(=O)c1ccc(Nc2nc(OCC3CCCCC3)c3nc[nH]c3n2)cc1` was tested. Which residual activity did it give?
A: 28%

Q: How did the residual activity turn out when `Cn1cc(/C=C2\C(=O)Nc3ccc(S(N)(=O)=O)cc32)c2ccccc21` was run?
A: 21%

Q: For `O=C1Nc2ccccc2/C1=C1/Nc2ccccc2/C1=N\OCCC(O)CO` (stereo not drawn), which residual activity is on record?
A: 7%

Q: For `NC(=O)c1ccc2[nH]c(-c3ccc(Oc4ccc(Cl)cc4)cc3)nc2c1`, which residual activity is on record?
A: 27%

Q: For `N#CC(C#N)=C(N)/C(C#N)=C/c1ccc(O)cc1`, which residual activity is on record?
A: 94%

Q: `Cc1cc(Nc2nc(-c3ccccc3)nc3ccccc23)n[nH]1` was tested. Which residual activity did it give?
A: 43%

Q: Which residual activity does the source give for `Cc1cc2ncc(-c3ccccc3)nc2cc1C` here?
A: 97%

Q: For `Cc1nc2cc3nc(-c4cccs4)cnc3cc2n1C`, which residual activity is on record?
A: 101%

Q: With `CO[C@H]1[C@@H](OC)C[C@H](C)[C@@H](OC)C2=CC(=O)C=C(NC(=O)/C(C)=C/C=C/[C@H](OC)[C@@H](OC(N)=O)/C(C)=C/[C@@H]1C)C2=O` as the compound, how does the residual activity read?
A: 113%

Q: `CN(C)CCCn1cc(C2=C(c3c[nH]c4ccccc34)C(=O)NC2=O)c2ccccc21` was tested. Which residual activity did it give?
A: 4%

Q: `Oc1ccc(-c2nc(-c3ccc(F)cc3)c(-c3ccncc3)[nH]2)cc1` was tested. Which residual activity did it give?
A: 88%

Q: With `COc1cc2ncc(-c3ccccc3)nc2cc1OC` as the compound, how does the residual activity read?
A: 92%

Q: Which residual activity does the source give for `COc1cc2ncnc(N3CCN(C(=O)Nc4ccc(Oc5ccccc5)cc4)CC3)c2cc1OC` here?
A: 106%

Q: `O=C1NC(=O)/C(=C\c2ccc3nccnc3c2)S1` was tested. Which residual activity did it give?
A: 101%

Q: With `Oc1ccc(Nc2nc(-c3ccc(Cl)cc3)cs2)cc1` as the compound, how does the residual activity read?
A: 93%

molecular target: Ribosomal protein S6 kinase alpha-6 (Homo sapiens) (UniProt Q9UK32); conditions: at 10 µM

Q: For `Nc1cccc(-c2cc3c(Oc4cccc(O)c4)ncnc3[nH]2)c1`, which residual activity is on record?
A: 41%

Q: With `COc1cc2ncnc(Nc3ccc(NC(=O)c4ccccc4)cc3)c2cc1OC` as the compound, how does the residual activity read?
A: 109%

Q: Which residual activity does the source give for `Cn1nc2c3c(cccc31)C(=O)c1ccccc1-2` here?
A: 67%

Q: `N#Cc1cnc2cnc(NCc3cccnc3)cc2c1Nc1ccc(F)c(Cl)c1` was tested. Which residual activity did it give?
A: 93%

Q: Which residual activity does the source give for `c1ccc2c(-c3ccncc3)c[nH]c2c1` here?
A: 107%

Q: For `O=C(Nc1cccc(Nc2nccc(Nc3cccc(C(F)(F)F)c3)n2)c1)C1CC1`, which residual activity is on record?
A: 128%

Q: `CC(C)n1cnc2c(NCc3ccccc3)nc(NCCCO)nc21` was tested. Which residual activity did it give?
A: 91%

Q: `COc1cc2ncnc(Nc3ccc(Oc4ccccc4)cc3)c2cc1OC` was tested. Which residual activity did it give?
A: 130%

Q: With `O=C(O)c1ccc2c3c1cccc3c(=O)n1c3ccccc3nc21` as the compound, how does the residual activity read?
A: 73%

Q: With `Cn1cnc2cc3c(Nc4cccc(Br)c4)ncnc3cc21` as the compound, how does the residual activity read?
A: 68%

Q: With `O=C1Nc2ccc(Br)cc2/C1=C\c1cc2c([nH]1)CCCC2` as the compound, how does the residual activity read?
A: 113%

Q: Which residual activity does the source give for `CC(=O)c1ccc(N2CCOCC2)cc1O` here?
A: 102%

Q: For `N#CCCc1ccc2c(c1)-c1[nH]c3ccc([N+](=O)[O-])cc3c1CC(=O)N2`, which residual activity is on record?
A: 5%

Q: With `Cc1cncc2cccc(S(=O)(=O)N3CCCN(C(=O)CN)C[C@H]3C)c12` as the compound, how does the residual activity read?
A: 66%

Q: How did the residual activity turn out when `Cc1ccc(S(=O)(=O)/C=C/C#N)cc1` was run?
A: 112%

Q: How did the residual activity turn out when `O=C1NC(=O)c2cc(Nc3ccc(F)cc3)c(Nc3ccc(F)cc3)cc21` was run?
A: 100%

Q: With `C[C@@H](N)[C@H]1CC[C@H](C(=O)Nc2ccncc2)CC1` as the compound, how does the residual activity read?
A: 60%

Q: `CCN(CC)C(=O)c1ccc(Nc2nc(OCC3CCCCC3)c3nc[nH]c3n2)cc1` was tested. Which residual activity did it give?
A: 7%

Q: With `Cn1cc(/C=C2\C(=O)Nc3ccc(S(N)(=O)=O)cc32)c2ccccc21` as the compound, how does the residual activity read?
A: 10%

Q: How did the residual activity turn out when `O=C1Nc2ccccc2/C1=C1/Nc2ccccc2/C1=N\OCCC(O)CO` (stereo not drawn) was run?
A: 7%

Q: `NC(=O)c1ccc2[nH]c(-c3ccc(Oc4ccc(Cl)cc4)cc3)nc2c1` was tested. Which residual activity did it give?
A: 29%

Q: For `Cc1cc(Nc2nc(-c3ccccc3)nc3ccccc23)n[nH]1`, which residual activity is on record?
A: 8%

Q: `Cc1cc2ncc(-c3ccccc3)nc2cc1C` was tested. Which residual activity did it give?
A: 100%

Q: With `Cc1nc2cc3nc(-c4cccs4)cnc3cc2n1C` as the compound, how does the residual activity read?
A: 84%

Q: For `CO[C@H]1[C@@H](OC)C[C@H](C)[C@@H](OC)C2=CC(=O)C=C(NC(=O)/C(C)=C/C=C/[C@H](OC)[C@@H](OC(N)=O)/C(C)=C/[C@@H]1C)C2=O`, which residual activity is on record?
A: 91%

Q: `CN(C)CCCn1cc(C2=C(c3c[nH]c4ccccc34)C(=O)NC2=O)c2ccccc21` was tested. Which residual activity did it give?
A: 3%

Q: Which residual activity does the source give for `Oc1ccc(-c2nc(-c3ccc(F)cc3)c(-c3ccncc3)[nH]2)cc1` here?
A: 92%

Q: `COc1cc2ncc(-c3ccccc3)nc2cc1OC` was tested. Which residual activity did it give?
A: 94%

Q: How did the residual activity turn out when `COc1cc2ncnc(N3CCN(C(=O)Nc4ccc(Oc5ccccc5)cc4)CC3)c2cc1OC` was run?
A: 111%

Q: `O=C1NC(=O)/C(=C\c2ccc3nccnc3c2)S1` was tested. Which residual activity did it give?
A: 99%

Q: For `Oc1ccc(Nc2nc(-c3ccc(Cl)cc3)cs2)cc1`, which residual activity is on record?
A: 113%
